In the library only some 1.6% were active in any assay of this set; here they are far more common.
CCHF vOTU inh: CCHFV vOTU protease inhibition. Pep-AMC fluorescence. inhibition, % at 11.5 µM. 370,000 compounds, 0.55% hits. AID 651958; in the data active = inhibition above about 30%; also: 0% = vehicle wells with enzyme and 100% = no enzyme wells
Sa ugtP lethal: kills S. aureus RN4220 lacking UgtP. 330,000 compounds, 0.54% hits. growth inhibition, % (no concentration beside the values). S. aureus RN4220 ugtP deletion, OD600 growth, 16 h. AID 1259309; in the data active = growth inhibition above about 68%;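 also: plate controls were untreated wells for no effect and antibiotic for full effect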
BJeLR viability: BJeLR cell viability loss; BJeLR (HRASV12) viability, CellTiter-Glo ATP luminescence, 48 h; inhibition, % (test concentration not listed); 300,000 compounds, 0.17% hits; AID 1554; in the data active = inhibition above about 50%
PfHsp40 rescue: rescue of PfHsp40-mediated yeast toxicity | S. cerevisiae expressing PfHsp40, growth rescue, ATP luminescence | 340,000 compounds, 0.68% hits | AID 504582 | growth rescue, % at 12.5 µM; in the data active = growth rescue above about 28%, passing the limit was not always enough;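 also: yeast W303a lacking pdr1 and pdr3 grown in galactose medium; growth measured after three days at 30 °C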
RN4220 kill: S. aureus RN4220 growth inhibition; OD600, 16 h; inhibition, % (test concentration not listed); 330,000 compounds, 0.33% hits; AID 1259311; in the data active = inhibition above about 85%;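 also: plate controls were untreated cells for no effect and reference antibiotic for full effect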
Starred values were filed as active, the others as inactive; ? = inconclusive; nt = no result given; ! = not active in a repeat.

SMILES | CCHF vOTU inh | Sa ugtP lethal | BJeLR viability | PfHsp40 rescue | RN4220 kill
COc1ccc(Nc2nc(-c3ccccc3O)nc3ccccc23)cc1 | 3 | 94* | 5 | 2 | 61
Cc1ccc(S(=O)(=O)N(C)N=C2C(=O)N(CC(=O)O)c3ccccc32)cc1 | nt | 6 | nt | nt | 2
CC(C)(C)OC(=O)N(CCc1ccccc1)Cc1cccc(OCc2cccc(NC(=O)C3CCC3)c2)c1 | 13 | nt | nt | 0 | nt
Cc1cc(N2C(=O)C(O)=C(C(=O)c3cc4ccccc4o3)C2c2ccc(OC(C)C)cc2)no1 (stereo not drawn) | 5 | 100* | -6 | 0 | 100*
CCCc1nc2ccccc2c(=O)n1N=Cc1ccc(O)cc1O | nt | -1 | nt | nt | 15
CCOc1ccc(Cc2c(Cl)nc(SC)nc2N(C)C)cc1 | 8 | 93* | 15 | 0 | -7
COc1ccc(C(=O)c2cc([N+](=O)[O-])ccc2N2CCOCC2)cc1 | -5 | -1 | 59* | 0 | -2
Cc1nc(-n2[nH]c3c(c2=O)CCCC3)[nH]c(=O)c1Cc1ccccc1 | 7 | 64 | 8 | 52* | 69
CC1CN(C(C)CO)C(=O)c2cccc(N(C)C)c2OC1CN(C)Cc1ccncc1 (stereo not drawn) | nt | 10 | nt | nt | 11
O=C(N/N=C/c1c(O)n(-c2ccccc2Cl)c(=O)c2ccccc12)c1cccnc1 | -19 | -6 | 8 | 98* | 8
Oc1cccc2cnccc12 | -4 | -3 | -10 | 0 | 3
O=C(N/N=C(\c1ccccc1)c1ccccn1)c1ccccc1Cl | -6 | nt | 15 | 9 | nt
CCc1cccc2sc(N3CCN(C(=O)c4ccc([N+](=O)[O-])o4)CC3)nc12 | nt | 99* | 15 | 39* | 100*
CN(C)CC(Cl)=C(Cl)c1ccccc1 | nt | 2 | nt | nt | 4
CNCC(CC1CCCCC1)NCC(Cc1ccccc1)NCCC12CC3CC(CC(C3)C1)C2 (stereo not drawn) | nt | 101* | nt | nt | 100*
NC(=O)c1ccccc1NC=CC(=O)c1cccs1 | nt | -14 | nt | nt | 2
Cc1nc2c(C)cccn2c1C(O)=C1C(=O)C(=O)N(CCN2CCOCC2)C1c1ccncc1 (stereo not drawn) | nt | 1 | nt | nt | 7
O=C(NC(CO)Cc1ccc([N+](=O)[O-])cc1)C(Cl)Cl (stereo not drawn) | nt | 99* | -3 | 0 | 94*
COc1cccc(/C=N/Nc2ncnc(Cl)c2N)c1O | 17 | nt | 56* | 16 | nt
CC(N)c1csc(Nc2ccc(C(=O)c3ccccc3)cc2)n1 (stereo not drawn) | 27 | nt | nt | nt | nt
CC(C)COc1ccc(S(=O)(=O)n2cc(F)c(=O)[nH]c2=O)cc1 | 3 | 9 | -19 | 36* | 20
Cc1cc(=O)[nH]c(NN=CC=Cc2ccccc2)n1 | nt | -18 | nt | nt | -3
CC1CCC(C(C)C)C(OC(=O)Cn2c(-c3ccc(F)cc3)[n+](C)c3ccccc32)C1 (stereo not drawn) | 14 | 100* | nt | 1 | 97*
O=C1NC(=Nc2ccccc2)S/C1=C\c1ccccc1 | 7 | -15 | 6 | 0 | 2
Cc1cccc(C(=O)CC(=O)c2cc(Cl)ccc2O)c1 | nt | 100* | -24 | 82* | 100*
SMILES | CCHF vOTU inh | Sa ugtP lethal | BJeLR viability | PfHsp40 rescue | RN4220 kill
O=C(NN=Cc1cn(-c2ccccc2)nc1-c1cccnc1)c1ccccc1 | nt | -4 | nt | nt | -2
CC(C)C(=O)NC(c1ccco1)c1ccc2cccnc2c1O (stereo not drawn) | -9 | nt | 7 | 297* | nt
COc1ccc(C=Cc2onc(C)c2S(=O)(=O)N2CCC(C(=O)NCCC(C)C)CC2)cc1 | nt | -9 | nt | nt | 1
CCCCOc1ccc(/C=C/C(=O)OCC(=O)NC2CCS(=O)(=O)C2)cc1OCC (stereo not drawn) | -1 | 92* | -5 | 3 | 14
COc1ccc(Br)cc1C=NNC(=O)C[n+]1ccccc1 | nt | 3 | nt | nt | 2
Cc1cccc(OP(=O)(NCc2ccccc2)Oc2cccc(C)c2)c1 | 25 | -16 | -4 | 118* | -3
CCCNc1nc(C)cc(-c2cc(C(=O)Nc3ccccc3)on2)n1 | 0 | nt | -4 | 196* | nt
Cc1ccc(NC2=CC(=O)C(=O)c3ccccc32)c(C)c1 | 2 | 0 | nt | ? | 12
CC1=CC(=NOS(=O)(=O)c2ccccc2)C(C(C)C)=CC1=O | nt | 6 | nt | nt | 6
CCOC(=O)c1ccc(N2C(=O)CC(N3CCC(O)(c4ccc(Br)cc4)CC3)C2=O)cc1 (stereo not drawn) | 4 | -5 | -5 | 0 | 6
O=C(NN=Cc1ccc(F)cc1)c1cc[n+]([O-])cc1 | nt | 1 | nt | nt | 2
CCOC(=O)c1c2c(n(C)c1C)C(=O)C(=O)c1ccc(Br)cc1-2 | 22 | 95* | 55* | 0 | 95*
